Sampled rows, rich in hits. Any-hit rate of the full collection: about 3.4%.
proKLK7 act = activates the human kallikrein-7 zymogen. P49862. 0.9% of 370,000 active. activation, % at 7 µM. purified proKLK7, EDANS-DABCYL substrate fluorescence; 100% is mature enzyme control, 0% vehicle;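 active means activation above the mean of all tested compounds plus 3 SD, computed per campaign excluding outliers beyond control limits, cut at about 13% in these data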
PLCg1 inh = inhibitors of human phospholipase C gamma1. 0.84% of 370,000 active. inhibition, % at 12.2 µM. purified PLC-gamma1, fluorogenic substrate, fluorescence. P19174. AID 720700; in the data active means inhibition above about 9.5%
Target sequence (P19174 whole entry, looked up): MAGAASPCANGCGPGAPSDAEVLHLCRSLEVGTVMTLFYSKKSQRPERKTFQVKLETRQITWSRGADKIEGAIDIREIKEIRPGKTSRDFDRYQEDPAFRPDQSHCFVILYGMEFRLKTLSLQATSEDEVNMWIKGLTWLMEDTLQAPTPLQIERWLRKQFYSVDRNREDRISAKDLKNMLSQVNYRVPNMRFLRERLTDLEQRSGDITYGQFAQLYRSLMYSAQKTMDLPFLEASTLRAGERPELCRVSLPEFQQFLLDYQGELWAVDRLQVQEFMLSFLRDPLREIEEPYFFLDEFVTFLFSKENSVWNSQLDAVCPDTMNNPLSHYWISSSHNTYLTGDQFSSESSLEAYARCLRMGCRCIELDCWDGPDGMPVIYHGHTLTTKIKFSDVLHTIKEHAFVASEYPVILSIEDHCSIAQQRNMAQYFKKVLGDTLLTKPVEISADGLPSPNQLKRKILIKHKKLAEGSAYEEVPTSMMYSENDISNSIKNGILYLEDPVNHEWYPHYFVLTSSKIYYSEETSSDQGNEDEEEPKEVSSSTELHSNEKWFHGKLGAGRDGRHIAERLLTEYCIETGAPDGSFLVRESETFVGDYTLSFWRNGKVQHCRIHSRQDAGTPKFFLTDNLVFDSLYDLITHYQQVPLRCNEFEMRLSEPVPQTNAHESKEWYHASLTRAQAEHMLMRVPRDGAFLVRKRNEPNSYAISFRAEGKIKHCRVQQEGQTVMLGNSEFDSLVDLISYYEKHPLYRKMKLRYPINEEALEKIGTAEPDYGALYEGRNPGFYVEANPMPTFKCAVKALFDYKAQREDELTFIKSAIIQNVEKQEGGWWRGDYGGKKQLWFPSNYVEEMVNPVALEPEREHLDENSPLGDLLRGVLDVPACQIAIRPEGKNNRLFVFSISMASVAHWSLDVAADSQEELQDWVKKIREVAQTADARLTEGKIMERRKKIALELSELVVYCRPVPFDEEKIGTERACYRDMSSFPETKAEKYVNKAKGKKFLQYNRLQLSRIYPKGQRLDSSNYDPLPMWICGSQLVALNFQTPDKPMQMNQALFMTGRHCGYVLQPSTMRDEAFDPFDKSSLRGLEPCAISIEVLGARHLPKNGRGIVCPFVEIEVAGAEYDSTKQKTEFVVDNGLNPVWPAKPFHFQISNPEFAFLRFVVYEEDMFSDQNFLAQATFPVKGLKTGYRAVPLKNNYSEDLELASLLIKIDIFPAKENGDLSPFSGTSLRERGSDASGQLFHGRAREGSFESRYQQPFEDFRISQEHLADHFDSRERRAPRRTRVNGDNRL
PLCb3 inh = PLC-beta3 (human) inhibition, primary screen. Q01970. Purified PLC-beta3, fluorogenic substrate, fluorescence. inhibition, % at 12.2 µM. 0.18% of 370,000 active. AID 720704;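 further: 0% = median of compound wells on plate and 100% = full blocker control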
ADAM10 inh = inhibitors of human ADAM10 | recombinant ADAM10, EDANS/DABCYL FRET peptide cleavage, 3 h | inhibition, % at 7 µM | 0.62% of 370,000 active | AID 720582;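 active means inhibition above a per-campaign cutoff equal to the mean of compounds falling between control-based bounds plus 3 SD, cut at about 20% in these data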;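 further: 0% = DMSO wells while the 100% control is not disclosed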
ADAM17 inh = inhibitors of human ADAM17 | P78536 | recombinant ADAM17, EDANS/DABCYL FRET peptide cleavage | inhibition, % at 6.95 µM | 0.83% of 370,000 active;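 active means inhibition above the mean of compounds lying between control limits plus 3 SD, set per campaign, cut at about 8.5% in these data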;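 further: 0% = DMSO-only wells as the low control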
sPLA2-III inh = Inhibits HGIII-sPLA2 liposome hydrolysis, primary screen. Q9NZ20. QFRET BODIPY PC-A2 liposome hydrolysis, fluorescence. inhibition, % at 12.2 µM. 0.56% of 370,000 active. AID 743126;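 active means inhibition above mean plus 3 SD of compounds lying within the high and low control bounds, cut at about 19% in these data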;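 further: 0% = median of test compound wells and 100% = no enzyme DMSO wells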
PLCgamma1 ctr = counter-screen for PLC-beta3 inhibitors: inhibitors of human PLC-gamma1; shares compounds with PLCg1 inh; purified PLC-gamma1, fluorogenic substrate, fluorescence; inhibition, % at 12.3 µM; 3.1% of 3,300 active; AID 743258; in the data active means inhibition above about 9.5%
PLCb3 confirm = confirmation of human PLC-beta3 inhibitors | shares compounds with PLCg1 inh | 1% of 3,300 active | AID 743261 | inhibition, % at 12.3 µM | purified PLC-beta3, fluorogenic substrate fluorescence
Starred values were filed as active, the others as inactive. Unless noted, no stated cut-off is given here; in the data, active means inhibition above about 11%; inactive means the rest.

Results for COc1ccc2c(CC(=O)N[C@@H](Cc3ccccc3)C(=O)O)cc(=O)oc2c1C ?
proKLK7 act: 6; PLCg1 inh: -158; PLCb3 inh: -220; ADAM10 inh: inactive; ADAM17 inh: -442; sPLA2-III inh: -8

How did CCC(=O)N1CCc2cc(S(=O)(=O)CCC(=O)NCCc3ccc(S(N)(=O)=O)cc3)ccc21 do in these assays?
proKLK7 act: 0; PLCg1 inh: 10*; PLCb3 inh: -2; ADAM10 inh: 6; ADAM17 inh: 4; sPLA2-III inh: 8; PLCgamma1 ctr: -1; PLCb3 confirm: -2

Results for COC(=O)C1=C(C)N(Cc2cccc(C(F)(F)F)c2)C(=NCc2ccc3c(c2)OCO3)NC1c1cccc(F)c1 (centres undefined) ?
proKLK7 act: 0; PLCg1 inh: 2; PLCb3 inh: 4; ADAM10 inh: -7; ADAM17 inh: 0; sPLA2-III inh: -4

How did CC1(C(=O)NS(=O)(=O)C2CC2)CCCN(C(=O)C2(c3ccc(Cl)cc3)CCCC2)C1 (centres undefined) do in these assays?
proKLK7 act: -1; PLCg1 inh: 0; PLCb3 inh: 0; ADAM10 inh: -7; ADAM17 inh: -6; sPLA2-III inh: 10

Results for CC(=O)NN1C(=O)c2ccccc2NC1c1ccccc1O (centres undefined) ?
proKLK7 act: -1; PLCg1 inh: -420; PLCb3 inh: inactive; ADAM10 inh: inactive; ADAM17 inh: -261; sPLA2-III inh: -2

What do the screens show for `C[N+]1(C)CC[C@H](OC(=O)[C@@](O)(c2ccccc2)C2CCCC2)C1`?
proKLK7 act: 0; PLCg1 inh: 1; PLCb3 inh: 3; ADAM10 inh: 3; ADAM17 inh: -1; sPLA2-III inh: -5

Results for CCCCCCCCN1C(=O)[C@@H](CC(=O)N2CCC(c3ccccc3)CC2)C[C@@]2(C(=O)OC)C1=C[C@H](C(C)(C)C)O[C@@H]2C ?
proKLK7 act: 0; PLCg1 inh: 5; PLCb3 inh: 3; ADAM10 inh: 1; ADAM17 inh: 2; sPLA2-III inh: 8

Results for CC/C(Cc1ccccc1)=N/NC(=O)CNC(=O)c1ccc(Cl)cc1Cl ?
proKLK7 act: 0; PLCg1 inh: 11*; PLCb3 inh: -1; ADAM10 inh: 5; ADAM17 inh: 5; sPLA2-III inh: 8; PLCgamma1 ctr: -5; PLCb3 confirm: -2

How did CCC(OC(=O)C(NC(=O)c1ccccc1)c1ccccc1)C(=O)Nc1cc(C)on1 (centres undefined) do in these assays?
proKLK7 act: -1; PLCg1 inh: 12*; PLCb3 inh: 0; ADAM10 inh: 6; ADAM17 inh: -1; sPLA2-III inh: -1; PLCgamma1 ctr: -8; PLCb3 confirm: -10

What do the screens show for `COc1cc(/C=C2\C(=O)N(c3ccccc3)N=C2C)ccc1Oc1ccc([N+](=O)[O-])cc1[N+](=O)[O-]`?
proKLK7 act: 0; PLCg1 inh: 10*; PLCb3 inh: 4; ADAM10 inh: 5; ADAM17 inh: 5; sPLA2-III inh: 6; PLCgamma1 ctr: 2; PLCb3 confirm: -1

What do the screens show for `O=C(COC(=O)c1ccc(Cl)nc1)Nc1cc(S(=O)(=O)N2CCOCC2)ccc1Cl`?
proKLK7 act: 0; PLCg1 inh: -2; PLCb3 inh: -3; ADAM10 inh: -17; ADAM17 inh: -1; sPLA2-III inh: 1

What do the screens show for `Cc1sc2ccccc2c1CNC[C@H]1O[C@@H](n2cnc(C(N)=O)n2)[C@H](O)[C@@H]1O`?
proKLK7 act: 0; PLCg1 inh: 9.8*; PLCb3 inh: 3; ADAM10 inh: 4; ADAM17 inh: 4; sPLA2-III inh: 7; PLCgamma1 ctr: -4; PLCb3 confirm: -3

What do the screens show for `Cc1nn(-c2ccccc2)c(N2CCCC2)c1/C=N/NC(=O)C1CC1`?
proKLK7 act: 0; PLCg1 inh: 12*; PLCb3 inh: -6; ADAM10 inh: -2; ADAM17 inh: -2; sPLA2-III inh: 7; PLCgamma1 ctr: 2; PLCb3 confirm: -2

How did O=C(Nc1ccc(F)cc1)c1ccc2c(c1)S(=O)(=O)N=C1CCCCCN12 do in these assays?
proKLK7 act: 0; PLCg1 inh: 0; PLCb3 inh: -6; ADAM10 inh: -4; ADAM17 inh: 0; sPLA2-III inh: -4
